High-throughput results (PubChem BioAssay)
SRC3 inh – inhibitors of human steroid receptor coactivator 3 (SRC3); inhibition, % at 3.6 µM; actives 0.17% (n = 360,000); AID 588352; Q9Y6Q9; HEK293 GAL4-SRC3 luciferase reporter, luminescence;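 active means inhibition above a per-campaign cutoff, the mean of all compounds plus 3 SD, cut at about 60% in these data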;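 further: higher means less SRC3-driven luciferase light from the GAL4 reporter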
SRC1 inh – inhibits human SRC1 coactivator; HEK293 GAL4-SRC1 luciferase reporter, luminescence; Q15788; inhibition, % at 3.6 µM; actives 0.12% (n = 360,000); AID 588354;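 active means inhibition above the campaign mean plus 3 SD, with each screening campaign given its own cutoff, cut at about 60% in these data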
NR5A2 inv ag – NR5A2 inverse agonism in reporter assay; O00482; HEK293T StAR-luciferase reporter, LRH-1 transfected, 24 h; inhibition, % at 3.6 µM; actives 0.13% (n = 360,000); AID 602396;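 active means inhibition above the mean inhibition of all tested compounds plus 3 SD, cut at about 73% in these data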
COUP-TFII inh – NR2F2 (human) inhibition, primary screen. HEK293T NGFI-A luciferase reporter, luminescence. inhibition, % at 8.6 µM. actives 0.7% (n = 370,000);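 active means inhibition above a per-plate cutoff, mean inhibition of test wells between control levels plus 3 SD, cut at about 38% in these data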;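 further: cells cotransfected with COUP-TFII expression vector driving the NGFI-A reporter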
NCOA2 inhibitor – inhibits human steroid receptor coactivator 2 | Q15596 | HEK293 GAL4-SRC2 luciferase reporter, luminescence | inhibition, % at 9 µM | actives 0.17% (n = 370,000);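 active means inhibition above the mean inhibition of all tested compounds plus 3 SD, set per campaign, cut at about 52% in these data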
VP16 Luc counter – inhibits VP16 reporter, flagging COUP-TFII antagonist hits. HEK293 Gal4-VP16 luciferase reporter, luminescence. inhibition, % at 8.5 µM. shares compounds with COUP-TFII inh. actives 25% (n = 2,500); in the data active means inhibition above about 13%
NR2F2 inh conf – COUP-TFII (NR2F2) inhibition, confirmation assay. shares compounds with COUP-TFII inh. HEK293 NGFI-A luciferase reporter, luminescence. inhibition, % at 8.5 µM. actives 45% (n = 2,500);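 active means mean inhibition over three repeats above a set limit taken from the earlier primary screen, cut at about 38% in these data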
Of the large screens only hits and unclear results are named; the others gave an inactive call (follow-up assays come after a bar, where shown); ! = not active in a repeat. Shown are actives, neighbours in structure and some others; about 0.84% of the full set was active somewhere.

Cc1sc2ncnc(NCC(O)c3ccccc3)c2c1C (centres undefined)	COUP-TFII inh 43.5 | VP16 Luc counter inactive | NR2F2 inh conf inactive
O=C(CNCCc1ccc(Cl)cc1)Nc1ccc(C(=O)N2CCCCC2)cc1	none
CN(c1ccc(C(=O)N2CCN(Cc3ccc4c(c3)OCO4)CC2)cc1)S(=O)(=O)c1ccccc1	COUP-TFII inh 47.6 | VP16 Luc counter inactive | NR2F2 inh conf inactive
c1ccc(CC2CCN(c3ncnc4sccc34)CC2)cc1	COUP-TFII inh 54.5 | VP16 Luc counter inactive | NR2F2 inh conf 52.6
CCCCOc1ccc(C(=O)NCC(=O)NCC(c2ccc(OC)cc2)N2CCCC2)cc1 (centres undefined)	none
CC[C@H]1CN2CCc3cc(OC)c(OC)cc3C2C[C@@H]1C[C@H]1NCCc2cc(OC)c(OC)cc21 (some centres undefined)	SRC3 inh 95, SRC1 inh 96, NR5A2 inv ag 104, COUP-TFII inh 92, NCOA2 inhibitor 70 | VP16 Luc counter inactive | NR2F2 inh conf 84
NCCc1nnc(SCc2c(Cl)cccc2Cl)o1	none
CC(C)c1[nH]nc2c1C(c1ccccc1)N(c1ccccc1)C2=O (centres undefined)	none (no result: SRC3 inh, SRC1 inh, NR5A2 inv ag)
COc1cc2c(cc1OC)CN1CCc3cc(OC)c(OC)cc3C1C2 (centres undefined)	none
CCCCN(C(C)=O)c1ccc2c(c1)C1CC2CCN1C(=O)OCc1ccccc1 (centres undefined)	COUP-TFII inh 55 | VP16 Luc counter inactive | NR2F2 inh conf 39
Cc1ccc2nc(-c3ccccc3)cn2c1	COUP-TFII inh 53, NCOA2 inhibitor 67 | VP16 Luc counter inactive | NR2F2 inh conf inactive
Nc1nc2ccccc2cc1C(=O)NCc1ccc(-c2ccccc2)cc1	COUP-TFII inh 65 (no result: SRC3 inh, SRC1 inh) | VP16 Luc counter inactive | NR2F2 inh conf 68
O=C(Nc1ccc(Oc2ccccc2)nc1)C1CCN(Cc2cccc(F)c2)CC1	none
CN(c1ccccc1)S(=O)(=O)c1cccc(NC(=O)CN2CCCc3ccccc32)c1	COUP-TFII inh 39 | VP16 Luc counter inactive | NR2F2 inh conf inactive
CC(C)(C)c1ccc(C#C[C@@H]2C=C[C@@H](O)[C@@H](COC(=O)NCc3ccccc3)O2)cc1	none (no result: SRC3 inh, SRC1 inh, NR5A2 inv ag)
COc1ccc(S(=O)(=O)N2CCCc3nc(-c4ccc(Br)cc4)ccc32)cc1	none (no result: SRC3 inh, SRC1 inh, NR5A2 inv ag)
O=Nc1ccc(O)c2ncccc12	COUP-TFII inh 54 | VP16 Luc counter inactive | NR2F2 inh conf 41
C(=C\c1ccc2ccccc2n1)/c1ccccc1	none
CC(C)c1ccc(-n2c(-c3ccccc3)c[n+]3c2CCc2ccccc2-3)cc1	SRC3 inh 77, NR5A2 inv ag 81, COUP-TFII inh 89 | VP16 Luc counter 28 | NR2F2 inh conf 87
c1ccc(CCc2nc(-c3ccc(-n4cccc4)cc3)no2)cc1	none
COc1ccc(NC(=O)C2Cc3c(-c4ccc(Cl)cc4)ccnc3O2)cc1OC (centres undefined)	COUP-TFII inh 64.1 | VP16 Luc counter inactive | NR2F2 inh conf 54.0
Cc1ccc(S(=O)(=O)N(C)c2ccc(C(=O)N3CCN(Cc4ccc5c(c4)OCO5)CC3)cc2)cc1	COUP-TFII inh 56.5 | VP16 Luc counter inactive | NR2F2 inh conf 39.1
CN(CC(=O)Nc1cccc(S(=O)(=O)N2CCCC2)c1)CC(=O)Nc1ccc(F)c(F)c1F	none
CN(C)S(=O)(=O)c1cccc(NC(=O)c2ccc(COc3ccccc3)cc2)c1	COUP-TFII inh 63 | VP16 Luc counter inactive | NR2F2 inh conf 52
O=C(N/N=C/c1c(O)ccc2ccccc12)c1ccc(Br)o1	none
O=C(C1CC1)N1CCC(C(O)(c2ccccc2)c2ccccc2)CC1	none
COc1ccc(-n2c(-c3ccc(Br)cc3)c[n+]3c2CCc2ccccc2-3)cc1	COUP-TFII inh 38 | VP16 Luc counter 21 | NR2F2 inh conf inactive
C[n+]1c2n(c3ccccc31)N=C(c1ccc(Cl)cc1)CS2	COUP-TFII inh 54 | VP16 Luc counter inactive | NR2F2 inh conf inactive
O=C(N/N=C/c1c(O)ccc2ccccc12)c1ccc[n+](CCO)c1	none
O=C(COc1ccc(Nc2ccccc2)cc1)Nc1ccncc1	COUP-TFII inh 48 | VP16 Luc counter inactive | NR2F2 inh conf inactive
CCN(CC)S(=O)(=O)c1cccc(NC(=O)Nc2cccc(C(F)(F)F)c2)c1	COUP-TFII inh 38.8 | VP16 Luc counter inactive | NR2F2 inh conf inactive
COc1ccc(NC(=O)C2Cc3c(-c4cccc(C(C)=O)c4)ccnc3O2)cc1OC (centres undefined)	COUP-TFII inh 75.0 | VP16 Luc counter inactive | NR2F2 inh conf 49.0
Cc1scc(C(=O)N/N=C/c2ccco2)c1C	none
O=C(Nc1ccc(Oc2cccnc2)cc1)C1CCN(Cc2cc(Cl)ccc2O)CC1	COUP-TFII inh 62 | VP16 Luc counter inactive | NR2F2 inh conf 48
O=C(CSc1cc(Cl)ccc1Cl)N/N=C/c1ccc[nH]1	COUP-TFII inh 56 (no result: SRC3 inh, SRC1 inh, NR5A2 inv ag, NCOA2 inhibitor) | VP16 Luc counter inactive | NR2F2 inh conf 38
CCCc1cc2c(OC)ccc(O)c2c(=O)n1C	none (no result: SRC3 inh, SRC1 inh, NR5A2 inv ag)
COc1cccc(CNC(=O)c2cc3c(C)nc4ccccc4c3o2)c1	COUP-TFII inh 38 | VP16 Luc counter inactive | NR2F2 inh conf inactive
COC(=O)c1ccc(COC(=O)c2[nH]c(C)c(C(C)=O)c2C)o1	COUP-TFII inh 40.9 | VP16 Luc counter inactive | NR2F2 inh conf inactive
O=c1[nH]c(=O)n(C2CC(O)C(CO)O2)cc1I (centres undefined)	none
CN(C)S(=O)(=O)c1cccc(NC(=O)c2cccc(S(=O)(=O)N3CCc4ccccc43)c2)c1	COUP-TFII inh 42 | VP16 Luc counter inactive | NR2F2 inh conf inactive
Cc1ccc(NC(=O)Nc2ccc3c(c2)[C@]2(CC(=O)N(CC(C)C)C2c2ccccc2)C(=O)N3C)cc1Cl (some centres undefined)	none (no result: SRC3 inh, SRC1 inh, NR5A2 inv ag)
N#Cc1ccccc1N1CCN(C(=O)C2CCN(c3ncnc4c3sc3cccc(F)c34)CC2)CC1	COUP-TFII inh 58 (no result: SRC3 inh, SRC1 inh, NR5A2 inv ag) | VP16 Luc counter inactive | NR2F2 inh conf inactive
O=C(COC(=O)CCC(=O)c1ccc(F)cc1)Nc1cccc(S(=O)(=O)N2CCOCC2)c1	none
CN1C2CCC1/C(=C\c1ccc(F)cc1)C(=O)/C2=C/c1ccc(F)cc1	none
O=C(NNC(=O)c1ccccc1O)c1ccc(Cl)c(S(=O)(=O)N2CCc3ccccc32)c1	COUP-TFII inh 48 | VP16 Luc counter inactive | NR2F2 inh conf 39
COC(=O)C1=C(C)N(Cc2ccccc2C(F)(F)F)C(=NCc2ccc3c(c2)OCO3)NC1CCc1ccccc1 (centres undefined)	none (no result: SRC3 inh, SRC1 inh, NR5A2 inv ag)
O=C(NCc1ccc(C(F)(F)F)cc1)c1ccc(-c2ccc(F)c(F)c2)c2ccoc12	none
